# PubChem BioAssay (NCI)
# The panel holds about 79,000 compounds, 15% with a hit somewhere; the sample as a whole holds those more often. A number with no mark means an inactive call. Active and inactive are the calls of the source. Cut-off read from the data, not from the text of the source: active = growth inhibition above about 70%; inactive = the rest.
# Columns and labels:
# [1] = NCI Yeast Anticancer Drug Screen. Data for the rad50 strain (AID 155);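 note: 0% = growth of vehicle-only cultures of the same strain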; settings: S. cerevisiae rad50 strain growth inhibition, stronger effect = higher value
# How it was run: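 Readout: growth inhibition relative to vehicle-treated cultures. Compound exposure was carried out in a genetically defined yeast strain deficient in DNA damage repair.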
# [2] = NCI Yeast Anticancer Drug Screen. Data for the mec2-1 strain (AID 157); settings: S. cerevisiae mec2-1 strain, stronger effect = higher value
# How it was run: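 Using mec2-1 yeast: add compound, measure growth, express inhibition versus vehicle-treated cultures.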
# [3] = NCI Yeast Anticancer Drug Screen. Data for the sgs1 mgt1 strain (AID 161);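 note: 0% = growth of cultures given vehicle only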; settings: S. cerevisiae sgs1 mgt1 strain, stronger effect = higher value
# How it was run: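 This yeast growth screen uses a strain with defined DNA-repair lesions; compound-treated growth is compared with vehicle-treated growth.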
# [4] = NCI Yeast Anticancer Drug Screen. Data for the cln2 rad14 strain (AID 165);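 note: 0% = growth equal to vehicle treated cultures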; settings: S. cerevisiae cln2 rad14 strain, stronger effect = higher value
# How it was run: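 Yeast strain cln2 rad14, bearing defects in cell cycle control and DNA repair, serves as the test system; values reflect growth inhibition compared with vehicle.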
# [5] = NCI Yeast Anticancer Drug Screen. Data for the bub3 strain (AID 167); settings: S. cerevisiae bub3 mutant strain, stronger effect = higher value
# How it was run: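 Readout: yeast growth inhibition, expressed relative to vehicle-only wells. The test organism is a mutant strain from a panel with lesions in DNA repair or checkpoint genes.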
# [6] = NCI Yeast Anticancer Drug Screen. Data for the mlh1 rad18 strain (AID 175); settings: S. cerevisiae mlh1 rad18 strain growth inhibition, stronger effect = higher value
# How it was run: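 Steps: expose repair-defective yeast to compound; measure growth; express inhibition against vehicle-treated controls.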
# [7] = at 5.0 µM (retest, dose inferred, filed as 0.5)
# [8] = at 50.0 µM (retest, dose inferred, filed as 5.0)
SMILES,"growth inhibition [1, 7] [%]","growth inhibition [1, 8]",growth inhibition ([1]; at 50.0 µM),"growth inhibition [2, 7] [%]","growth inhibition [2, 8]",growth inhibition ([2]; at 50.0 µM),"growth inhibition [3, 7]","growth inhibition [3, 8]",growth inhibition ([3]; at 50.0 µM),"growth inhibition [4, 7] [%]","growth inhibition [4, 8]",growth inhibition ([4]; at 50.0 µM),"growth inhibition [5, 7] [%]","growth inhibition [5, 8]",growth inhibition ([5]; at 50.0 µM),"growth inhibition [6, 7]","growth inhibition [6, 8]",growth inhibition ([6]; at 50.0 µM)
ClC(Cl)=C1C(=C(Cl)Cl)C(Cl)(Cl)C1(Cl)Cl,51,98% (active),88.2% (active),14,99% (active),92.6% (active),70% (active),99% (active),92% (active),55,97% (active),92.7% (active),56,98% (active),91.2% (active),74% (active),98% (active),88.2% (active)
O=C(c1ccc(Oc2ccccc2)cc1)C(C(c1ccccc1)N1CCOCC1)N1CCOCC1 (stereo not given),-5,35%,61.1%,12,59%,62.9%,-9%,81% (active),88.8% (active),-3,-1%,54.4%,0,61%,73% (active),,,
NSc1ccccn1,7,74% (active),90.4% (active),9,93% (active),93.5% (active),11%,79% (active),97.8% (active),29,84% (active),89.7% (active),3,92% (active),99% (active),4%,85% (active),96.7% (active)
CN1C=Cc2ccccc2C1C(C1c2ccccc2C=CN1C)[N+](=O)[O-] (stereo not given),0,5%,-5.6%,8,12%,-9.95%,-2%,56%,49%,2,7%,2.65%,-4,14%,15.8%,-11%,1%,-13.5%
COc1ccc(CN2CCCN(Cc3ccc(OC)cc3OC)C2c2cccc([N+](=O)[O-])c2O)c(OC)c1,16,61%,70.8% (active),11,29%,29.8%,8%,20%,77.5% (active),5,27%,54.1%,-5,31%,7.65%,16%,70% (active),51.4%
CC/C(C)=C1\CCC(CN2CCOCC2)C1=O (stereo not given),24,61%,79% (active),20,77% (active),72% (active),24%,70% (active),66.3%,31,45%,48.8%,31,94% (active),62.9%,,,
COc1ccc(C(=O)C(c2ccc(OC)cc2)C2(O)C(=O)Nc3c(Cl)cc(Cl)cc32)cc1 (stereo not given),37,37%,91% (active),-20,-20%,92.3% (active),8%,8%,90% (active),25,25%,90.9% (active),-6,-6%,90.7% (active),,,
O=[N+]([O-])C1CCC(C2=CSC3CCCCC3N2)CC1 (stereo not given),12,7%,34.6%,-16,44%,57.5%,-9%,23%,38.8%,23,31%,11.4%,0,52%,67.8%,,,
O=C(Oc1ccc(/C=C/[n+]2ccccc2)c(OC(=O)c2ccccc2)c1)c1ccccc1,-4,93% (active),49.6%,14,97% (active),18.7%,-11%,95% (active),70.2% (active),-8,91% (active),5.7%,1,83% (active),-1.45%,7%,98% (active),48.7%
